Test results as given in PubChem BioAssay (Tox21).
Inconclusive results are not listed. A call without a number means that no potency is given here. The source made the active and inactive calls. The call rests on the fitted dose curve.

Target: Peroxisome proliferator-activated receptor gamma (Homo sapiens) (UniProt P37231)
Test: qHTS assay to identify small molecule antagonists of the peroxisome proliferator-activated receptor gamma (PPARg) signaling pathway (AID 743191); further: nearly all actives have a fitted effect of over 30% in size
Settings: HEK293H PPARg-UAS-bla, beta-lactamase ratio, antagonist, 17 h; series mostly up to 62.6 µM
From the text: U.S. Tox21 Program National Center for Advancing Translational Sciences [NCATS] NIH Chemical Genomics Center [NCGC] U.S. Environmental Protection Agency [EPA] National Institutes of Environmental Health Sciences [NIEHS] National Toxicology Program [NTP] U.S. Food and Drug Administration [FDA] Tox21 Assay Overview: The peroxisome proliferator-activated receptors (PPARs) are lipid-activated transcription factors of the nuclear receptor superfamily with three distinct subtypes namely PPAR alpha, PPAR delta (also called PPAR beta) and PPAR gamma (PPARg). All these subtypes heterodimerize with Retinoid X receptor (RXR) and these heterodimers regulate transcription of various genes. PPAR-gamma receptor (glitazone receptor) is involved in the regulation of glucose and lipid metabolism. To identify the compounds that inhibit PPAR-gamma signaling, GeneBLAzer PPAR gamma UAS-bla HEK293H cell line (Invitrogen, Carlsbad, CA, USA) containing a beta-lactamase reporter gene under control of an Upstream Activator Sequence (UAS) was used to screen the Tox21 compound library.
Tox21 Assay Protocol Summary: PPARg-bla cells were dispensed at 3000 cells/6uL/well in 1536-well black wall/clear bottom plates using a Multidrop Combi (Thermo Fisher Scientific, Waltham, MA) dispenser. After the assay plates were incubated at 37C and 5% CO2 for 5 h, 23 nL of compounds dissolved in DMSO, positive controls or DMSO only was transferred to the assay plate by a Pintool station (Kalypsys, San Diego, CA). The assay plates were incubated at 37C for 17 h. After 1 uL of LiveBLAzerTM B/G FRET substrate was added using a Bioraptr Flying Reagent Dispenser (FRD) workstation (Beckman Coulter, Indianapolis, IN, USA), the plates were incubated at room temperature for 1 h, and fluorescence intensity was measured by an Envision plate reader (PerkinElmer, Shelton, CT).
Potency means the concentration at half of the fitted maximal effect.

Peroxisome proliferator-activated receptor gamma (Homo sapiens), sequence (P37231 whole entry, looked up): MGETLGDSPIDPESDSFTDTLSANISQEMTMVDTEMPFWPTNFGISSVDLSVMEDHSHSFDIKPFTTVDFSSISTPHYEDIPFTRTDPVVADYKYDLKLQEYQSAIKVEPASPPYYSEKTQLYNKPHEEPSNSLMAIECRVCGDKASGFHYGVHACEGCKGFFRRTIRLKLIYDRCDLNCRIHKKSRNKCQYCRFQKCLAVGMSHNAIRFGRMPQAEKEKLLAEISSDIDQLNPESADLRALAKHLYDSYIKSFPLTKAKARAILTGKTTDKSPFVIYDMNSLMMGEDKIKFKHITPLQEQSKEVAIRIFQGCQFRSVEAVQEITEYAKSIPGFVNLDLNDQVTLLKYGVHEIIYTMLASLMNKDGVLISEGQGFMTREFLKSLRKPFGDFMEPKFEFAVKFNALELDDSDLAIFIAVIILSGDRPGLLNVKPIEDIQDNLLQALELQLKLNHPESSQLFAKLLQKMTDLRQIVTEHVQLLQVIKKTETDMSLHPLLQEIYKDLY

Structure (SMILES)	Potency
C=C(C)[C@H]1Cc2c(ccc3c2O[C@@H]2COc4cc(OC)c(OC)cc4[C@@H]2C3=O)O1	13.3 µM (active)
N[C@@H](Cc1ccc(N(CCCl)CCCl)cc1)C(=O)O	inactive
Cc1cc(Cl)ccc1OCCCC(=O)O	inactive
NCc1cccnc1	inactive
Oc1c(Cl)c(Cl)c(Cl)c(Cl)c1Cl	3.4 µM (active)
CC1(C)C(C=C(Cl)Cl)C1C(=O)OC(C#N)c1cccc(Oc2ccccc2)c1 (stereo not given)	inactive
CCOc1cc(Oc2ccc(C(F)(F)F)cc2Cl)ccc1[N+](=O)[O-]	inactive
N#CC(Br)Br	inactive
C=CCN(CC=C)C(=O)C(Cl)Cl	inactive
O=P(O)(O)CCCl	inactive
C=C(C)C(=O)OCC1CO1 (stereo not given)	inactive
C[C@]12CCC(=O)C(O)=C1CC[C@@H]1[C@@H]2CC[C@]2(C)C(=O)CC[C@@H]12	inactive
c1ccc(N=Nc2ccccc2)cc1	inactive
CNC(=O)Oc1cccc2c1OC(C)(C)O2	inactive
CCCCCCCCC(=O)NCc1ccc(O)c(OC)c1	inactive
CC(O)CCO (stereo not given)	inactive
CCCCN(CC)c1c([N+](=O)[O-])cc(C(F)(F)F)cc1[N+](=O)[O-]	inactive
Cc1cccc(N)c1N	inactive
C1=Cc2cccc3cccc1c23	inactive
COC(=O)c1sccc1S(=O)(=O)NC(=O)Nc1nc(C)nc(OC)n1	inactive

Structure (SMILES)	Potency
Oc1cc(Cl)c(Cl)cc1Cl	inactive
CCCCC(CC)COC(=O)c1ccc(C(=O)OCC(CC)CCCC)c(C(=O)OCC(CC)CCCC)c1 (stereo not given)	inactive
O=[N+]([O-])c1cccc2ccccc12	inactive
CCCCCCCCOC(=O)c1ccccc1C(=O)OCCCCCCCC	inactive
CCN(CC)C(=O)SCc1ccc(Cl)cc1	inactive
Nc1c(Cl)cc([N+](=O)[O-])cc1Cl	inactive
c1ccc(-c2cccc(-c3ccccc3)c2)cc1	inactive
CN(C)C(=O)Nc1ccc(Cl)cc1	inactive
CCCCN(CCCC)N=O	inactive
NNC(=S)NN	inactive
c1ccc(P(c2ccccc2)c2ccccc2)cc1	inactive
O=S(=O)(Oc1ccc(Cl)cc1)c1ccc(Cl)cc1	inactive
CCN(CC)N=O	inactive
Cc1ccccc1[N+](=O)[O-]	inactive
CC(C)C(=O)OCC(C)(C)C(OC(=O)C(C)C)C(C)C (stereo not given)	inactive
CNC(=O)N(C)c1nnc(C(C)(C)C)s1	inactive
CC(C)(C)c1ccccc1O	inactive
CCCCC(CC)COC(=O)Cl (stereo not given)	inactive
CCN(N=O)C(N)=O	inactive
c1nc[nH]n1	inactive
